HT1080 IDH1KD tx – HT-1080 IDH1 knockdown cell toxicity (counter line). Potency, µM (titrated, usually from 46.1 µM), inactives show top-dose activity, negative = toxicity, hits mostly cytotoxic. HT-1080 IDH1 knockdown viability, ATP luminescence, 48 h. 360,000 tested, 2% active;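 further: potency means the concentration at half of the fitted maximal effect; 0% = DMSO wells and -100% = cell-free medium wells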
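HT-1080-IDH1KD cells (IDH1 knocked down), 750/well in RPMI with 5% FBS, treated with compound 48 h at 37 degrees C. Viability by CellTiter-Glo luminescence, normalised to DMSO and no-cell wells; concentration-response curves classed.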
DT40 TDP1 no CPT – qHTS for Inhibitors of human tyrosyl-DNA phosphodiesterase 1 (TDP1): qHTS in cells in absence of CPT | DT40 Tdp1-/- hTDP1 cells, no CPT, ATP luminescence, 48 h | Potency, µM (doses to about 46.2 µM), for the others: top-dose activity change, negative = growth inhibition, usual class: inhibitors | 420,000 tested, 15% active; further: potency means the concentration at half of the fitted maximal effect; nearly all actives have a fitted effect of over 55% in size
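Growth kinetics read by CellTiter-Glo luminescence after ≥48 hr at 37 °C. Cells: DT40 Tdp1-/- stably carrying human TDP1, 400 per well, compound exposure in the absence of CPT (DMSO vehicle).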
DT40 TDP1 CPT – DT40-hTDP1 cell growth loss with CPT. chicken DT40 Tdp1-/-;hTDP1 cells + 20 nM CPT, ATP luminescence, 48 h. Potency, µM (highest dose often 46.2 µM), inactives show at the highest dose activity change, negative = growth inhibition, usual class: inhibitors. 420,000 tested, 12% active. AID 686979; further: potency means the concentration at half of the fitted maximal effect; nearly all actives have a fitted effect of over 55% in size
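Chicken DT40 Tdp1-/- cells complemented with human TDP1, 400 cells/well, exposed to compounds plus 20 nM camptothecin for at least 48 h at 37 C; viability read as ATP content by CellTiter-Glo luminescence.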
12-LOX inh – blocks human arachidonate 12S-lipoxygenase; purified 12hLO, xylenol orange hydroperoxide absorbance; Potency, µM (highest dose often 108 µM), without a hit: at the top dose activity change, negative = inhibition, actives largely listed as inhibitors; 580,000 tested, 1.1% active; further: potency means the concentration at half of the fitted maximal effect
Target sequence (P18054 whole entry, looked up): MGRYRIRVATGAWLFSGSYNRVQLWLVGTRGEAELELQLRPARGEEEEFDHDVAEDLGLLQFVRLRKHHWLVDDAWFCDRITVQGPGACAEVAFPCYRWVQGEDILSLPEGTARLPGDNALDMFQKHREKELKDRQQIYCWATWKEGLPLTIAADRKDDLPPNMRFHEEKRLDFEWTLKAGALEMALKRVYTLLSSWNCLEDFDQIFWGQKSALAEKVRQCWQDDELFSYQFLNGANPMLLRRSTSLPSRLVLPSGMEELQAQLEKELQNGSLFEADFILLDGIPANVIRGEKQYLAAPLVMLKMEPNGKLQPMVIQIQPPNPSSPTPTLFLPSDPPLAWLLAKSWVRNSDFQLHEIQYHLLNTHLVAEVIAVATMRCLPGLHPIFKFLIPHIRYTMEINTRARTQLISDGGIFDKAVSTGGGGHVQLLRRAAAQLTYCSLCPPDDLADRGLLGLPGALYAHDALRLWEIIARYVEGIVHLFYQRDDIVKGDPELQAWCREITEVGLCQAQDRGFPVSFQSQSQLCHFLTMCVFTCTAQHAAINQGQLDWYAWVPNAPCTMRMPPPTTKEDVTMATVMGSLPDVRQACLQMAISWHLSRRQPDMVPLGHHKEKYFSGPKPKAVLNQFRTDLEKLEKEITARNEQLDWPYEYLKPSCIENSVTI
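Purified human 12hLO (150 nM final) in 25 mM Hepes, 0.01% Triton X-100, pH 7.0 was preincubated 15 min at room temperature with compound. Then 40 uM arachidonic acid was added, 30 min. Hydroperoxide was read by Fe-XO absorbance ratio 573/405 nm.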
HT1080-NT tox – kills 2HG-producing HT-1080-NT fibrosarcoma cells | HT-1080-NT fibrosarcoma viability, CellTiter-Glo ATP luminescence, 48 h | Potency, µM (highest dose often 46.1 µM), without a hit: top-dose activity, negative = less viability, most hits filed as cytotoxic | 360,000 tested, 1.6% active | AID 686970;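 further: NT is the 2HG producing partner of a matched IDH1 knockdown line; potency means the concentration at half of the fitted maximal effect; 0% = DMSO-treated cells and -100% = media-only wells without cells; nearly all actives have a fitted effect of over 55% in size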
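Luminescent CellTiter-Glo readout after 48 hours of compound exposure at 37 degrees C defined viability of HT-1080-NT cells. Activity was normalized to DMSO wells and cell-free media wells; concentration-response curves were fitted and assigned curve classes.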
IL-1B inflam inh – blocks inflammasome-driven IL-1 beta release | THP-1 LPS/ATP IL-1B secretion, AlphaLISA, 16 h; hits give low values | activity change, % at 57.5 µM | 360,000 tested, 4.7% active | AID 743279; in the data active means activity change below about -50%; inconclusive means mostly about -30% to -49%
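Secreted IL-1B measured by AlphaLISA bead assay after 16 h compound exposure of THP-1 cells; compounds (final up to 57.5 uM) added 1 h before LPS (250 ng/mL) and ATP (1.25 mM) stimulation; lower signal means less secretion.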
The depositor's hits bear a star; u = inconclusive; x = no result shown; [ ] = another dose, or the depositor's remark. This is one part of a sample in which hits are shown more often than they occur. Unless noted, the call rests on the fitted dose curve; in most records, active means well fitted curve in the direction sought with a large enough effect; inconclusive means small, poorly fitted or top-dose-only effect, or another doubt; inactive means no such curve, though single readings can be large; an effect the other way counts as inactive or inconclusive. Unless noted, on the % scale 0 is the no-effect control and ±100 the full control effect.

SMILES | HT1080 IDH1KD tx | DT40 TDP1 no CPT | DT40 TDP1 CPT | 12-LOX inh | HT1080-NT tox | IL-1B inflam inh
Cc1noc(C)c1CC(=O)N1Cc2ccccc2OC2(CCN(C(=O)NC(C)C)CC2)C1 | x | x | x | -5%[6.33 µM] | x | x
CN(C)/C=C/C(=O)c1ccc(Cl)c([N+](=O)[O-])c1 | -4% | u | -8% | u | 5% | -96*
Cc1cccc(C)c1NC(=O)CN1CCN(C(=O)CNC(=O)Cc2cccc3ccccc23)CC1 | 3% | 15µM* | u | -17% | -16% | 3
Cn1c2ccccc2c(=O)c2c(=O)n(C3CCCCC3)c(-c3ccco3)nc21 | -1% | u | 23µM* | u | -1% | 5
COCCNc1c(-c2ccc(OC)cc2)nc2ccc(Cl)cn12 | 1% | u | u | -11% | -2% | u
CC(C)(C)N=C1NN=C(c2ccc(S(=O)(=O)N3CCCCC3)cc2)CS1 | -15% | u | 16µM* | u | -21% | -30
CCCNC(=O)c1ccccc1NC(=O)c1ccc2c(c1)NC(=O)C(C)S2 (stereo not drawn) | 9.2µM* | 6.5µM* | 10µM* | -1% | -30% | -23
CCOC(=O)c1cnc(N2CC3CCC(C2)N3CC(F)(F)F)s1 | x | x | x | 0%[6.33 µM] | x | x
COc1ccc(-c2csc3ncnc(N4CCN(c5ccccc5[N+](=O)[O-])CC4)c23)cc1 | -29% | 18µM* | u | x | -23% | -6
O=C(COCc1nnc(C(=O)Nc2cccc(F)c2)s1)NCCc1ccco1 | x | x | x | -59% | x | x
CC1CCCCC1NC(=O)NC(=O)COC(=O)c1nccnc1N (stereo not drawn) | 22% | -1% | -12% | -8% | 9% | 19
COC(=O)c1c(-c2cccs2)csc1NC(=O)c1cccnc1 | -2% | 15µM* | 16µM* | u | -8% | -65*
O=C1[C@H](Oc2ccccc2)[C@@H](c2ccncc2)N1c1ccncc1 | 8% | 8% | -3% | 0% | 3% | 5
Cc1cc2c(cc1C)CSC(c1ccccc1OC(=O)c1ccc(I)cc1)SC2 | x | x | x | -9% | x | x
COc1ccc(-c2nc(/C=C/C(=O)NC(C)C3CC4CCC3C4)cs2)cc1 (stereo not drawn) | x | x | x | -31% | x | x
O=C(CCC1CCCC1)NCCNC(=O)CCC1CCCC1 | x | x | x | -26% | x | x
Cc1sc2ncn(CC(=O)N3CCN(c4ccccn4)CC3)c(=O)c2c1S(=O)(=O)N1CCCCC1 | 4% | -27% | -1% | -3% | -1% | -28
COc1ccc(S(=O)(=O)C(C#N)c2nc3ccccc3nc2N2CCCC(C)C2)cc1 (stereo not drawn) | -1% | -10% | -8% | u | -9% | 12
O=C(Nc1c(C(=O)N2CCN(c3ccccc3F)CC2)oc2ccccc12)c1ccc(Br)o1 | x | u | 18µM* | -15% | x | x
CCCn1c(SCC(=O)Nc2ccccc2-c2ccccc2)nnc1-c1ccoc1C | -9% | 10µM* | 16µM* | 0% | -7% | -28
CC(C)(C)NC(=O)N[C@H](Cc1ccccc1)C(=O)N1CCOCCNC(=O)CC1 | x | x | x | 27% | x | x
Cc1cc2c(nc1C)CCCN2C[C@@H](C)O/N=C1/[C@H]2CCn3c(=O)n(-c4ccccc4)c(=O)n3[C@H]2[C@H](O)[C@@H]2O[C@H]12 | -6% | u | u | x | 0% | -54*
CC(=O)c1cccc2c(O)c(C3=Nc4ccccc4C3=O)[nH]c12 | u | 15µM* | 18µM* | -4% | -24% | -18
CCN(CC)C(=O)c1oc2ccc(S(=O)(=O)N3CC(C)CC(C)C3)cc2c1C (stereo not drawn) | u | 9.2µM* | 4.1µM* | -13% | u | -7
COc1cccc(S(=O)(=O)N2CCC(C(=O)N3CCCCCCNC(=O)CC3)CC2)c1 | x | x | x | -11% | x | x
SMILES | HT1080 IDH1KD tx | DT40 TDP1 no CPT | DT40 TDP1 CPT | 12-LOX inh | HT1080-NT tox | IL-1B inflam inh
Cc1cc(C(=O)COc2ccc3ccc(=O)oc3c2)c(C)n1CC(F)(F)F | x | x | x | -3% | x | x
O=[N+]([O-])c1cccc(/C=C/c2ccncc2)c1 | -11% | -24% | -21% | 4% | 0% | u
CCOc1ccc(NC(=O)Cn2c(=O)oc3cc(S(=O)(=O)N4CCCCCC4)ccc32)cc1 | x | 21µM* | 21µM* | -23% | x | x
COc1ccc(OC)c(NC(=O)c2cccn2-c2nnc(N3CCCCC3)s2)c1 | x | u | 21µM* | -5% | x | x
O=C1CC(c2ccccc2)N(S(=O)(=O)c2cccc3cccnc23)CCCCCCN1 (stereo not drawn) | x | x | x | 25% | x | x
Cc1nc(Nc2ccc(Cl)c(Cl)c2)sc1C(=O)Nc1ccccc1 | -23% | 15µM* | 6.5µM* | u | u | -26
Cc1nc(Nc2nc3c(c(=O)[nH]2)CCC3)nc2ccccc12 | u | 4.1µM* | 5.8µM* | x | u | -77*
O=C(Nc1ccc(F)cc1)c1oc2ccccc2c1NC(=O)C1CCCCC1 | x | 29µM* | u | -16% | x | x
O=C(c1ccc2oc(-c3cccc(F)c3)nc2c1)N1CCCCC1CCO (stereo not drawn) | x | x | x | -6% | x | x
CN(C)CCP(=O)(c1ccccc1)c1ccccc1 | 9% | u | 7% | 10% | -2% | 20
CCN(Cc1ccccc1)C(c1ccc(C)cc1)c1nnnn1C(C)(C)CC (stereo not drawn) | u | 13µM* | u | 7% | -25% | -8
COc1ccc(CCNC(=O)c2nn(-c3ccc(C)cc3)c(=O)c3c2c2ccccc2n3C)cc1OC | x | 2.1µM* | u | -22% | x | x
CCOC(=O)c1sc(NC(=S)NC(=O)C23CC4CC(CC(C4)C2)C3)cc1C | 8% | u | -1% | 35µM* | 6% | 43
Cc1cccc(OCC(O)Cn2nnc(-c3cccnc3)n2)c1 (stereo not drawn) | x | x | x | 35% | x | x
COc1ccccc1C(=O)NS(=O)(=O)c1ccc(C)cc1 | -2% | 1% | 4% | 0% | 1% | 6
COc1cc(/C=N/NC(=O)c2cc(-c3cccs3)nc3ccccc23)ccc1O | u | 9.2µM* | 9.2µM* | 2% | -23% | 38
CC(C)(C)OC(=O)N1CC=C2C(C#N)=C(N)C(C#N)(C#N)[C@H](c3cccnc3)[C@H]2C1 | 0% | u | -27% | 5% | 6% | -9
CCOc1ccccc1C(=O)N1CCN(Cc2ccc(=O)n(C)c2)CC1 | x | x | x | 36% | x | x
COc1ccc(N2CCN(C(=O)CCc3cc(OC)c(OC)c(OC)c3)CC2)cc1 | 16% | u | -23% | -3% | 0% | 13
CS(=O)(=O)Nc1ccc(C(=O)NCCSC2CCCCC2)cc1 | -18% | -15% | u | -6% | -5%[9.24 µM] | 5
O=C(/C(=C/c1ccc(F)cc1)c1nc2ccccc2o1)c1ccccc1 | x | x | x | 24% | x | x
